Laboratory results as given in PubChem BioAssay AID927 (National Center for Advancing Translational Sciences (NCATS), 2007).
The campaign covered roughly 60,000 compounds. About 65 (0.1%) were called active. The call rests on the fitted dose curve; in most records, active means well fitted inhibition curve with a large enough effect; inconclusive means small, poorly fitted or top-dose-only effect; inactive means no such curve, though single readings can be large or run the other way. Only a selection was taken, and actives are over-represented in it overall.

target: Ubiquitin carboxyl-terminal hydrolase 2 (Homo sapiens) (UniProt O75604); test: qHTS Assay for Inhibitors of Ubiquitin-specific Protease USP2a; settings: USP2a enzymatic assay; Potency: qHTS inhibition; series mostly up to 38.3 µM; activity change, negative = inhibition: at the top concentration;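 further: plate controls were DMSO for no effect and NEM full inhibition control for full effect; nearly all actives have a fitted effect of over 60% in size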
Sequence (O75604 whole entry, looked up): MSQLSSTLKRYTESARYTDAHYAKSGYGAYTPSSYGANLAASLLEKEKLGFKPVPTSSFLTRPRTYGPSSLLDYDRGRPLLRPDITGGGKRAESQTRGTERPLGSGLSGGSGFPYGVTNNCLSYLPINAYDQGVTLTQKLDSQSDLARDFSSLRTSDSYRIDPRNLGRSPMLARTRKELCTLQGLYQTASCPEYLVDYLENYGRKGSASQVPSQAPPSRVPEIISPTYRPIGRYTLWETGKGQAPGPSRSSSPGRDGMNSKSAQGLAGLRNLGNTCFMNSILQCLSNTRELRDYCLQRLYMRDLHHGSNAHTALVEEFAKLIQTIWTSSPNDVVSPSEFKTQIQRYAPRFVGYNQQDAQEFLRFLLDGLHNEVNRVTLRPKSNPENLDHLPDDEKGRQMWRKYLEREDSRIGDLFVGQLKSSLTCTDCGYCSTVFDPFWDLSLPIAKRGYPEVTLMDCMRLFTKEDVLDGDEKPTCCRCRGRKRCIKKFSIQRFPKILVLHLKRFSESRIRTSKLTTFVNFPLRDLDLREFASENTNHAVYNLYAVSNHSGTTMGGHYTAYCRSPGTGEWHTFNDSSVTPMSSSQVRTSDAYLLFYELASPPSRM
In short: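 USP2 core (20 nM final) was preincubated with compound for 30 min at RT in 20 mM Tris-HCl pH 8.0, 2 mM CaCl2, 2 mM beta-mercaptoethanol; Ub-PLA2 (20 nM) plus NBD C6-HPC (20 uM) then added, fluorescence read after 2.5 h.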

Activity change, negative = inhibition, inactive:
COC1[C@H](OC(N)=O)C(O)[C@H](Oc2ccc3c(O)c(NC(=O)c4ccc(O)c(CC=C(C)C)c4)c(=O)oc3c2C)OC1(C)C (stereo not given in full) 5.79%
O=C(Cn1c(=O)sc2ccccc21)Nc1ccc2c(c1)OCCO2 7.89%
Cc1ccc2c(CSc3nncs3)cc(=O)oc2c1 35.6%
CC(=O)NC1CC2CCCC(C1)N2CC(=O)Nc1ccccc1 (stereo not given) 6.5%
CCC1(C)Cc2c(sc3nc4n(c(=O)c23)CCCS4)CO1 (stereo not given) 20%
CC(=O)C1C(c2cccc(Oc3ccccc3)c2)NC(=O)NC1(O)C(F)(F)F (stereo not given) 9.93%
COc1cc(OC)c2c(c1Cl)OC1(C2=O)C(O)=CC(=O)CC1C (stereo not given) 7.89%
COCCCN1C(=O)c2ccc(C(=O)Nc3ccc(OC)cc3OC)cc2C1=O 13.4%
Cc1cccc(-n2ncc3c(N4CCc5ccccc54)ncnc32)c1 2.95%
c1cncc(CNc2ccnc(-c3ccc4c(c3)OCO4)n2)c1 23.9%
O=C(O)C1CCN1C1CCCCC1 (stereo not given) -1.2%
O=C(C1=C(O)C(=O)N(Cc2ccccc2)C1c1cccnc1)c1ccco1 (stereo not given) -8.78%
O=C(NCCCN1CCCCCC1)C1CC(=O)N(C2CCCC2)C1 (stereo not given) 4.66%
CCOC(=O)C1CCN(C(=O)Cc2c(C(=O)O)[nH]c3ccccc23)CC1 -3.9%
FC(F)(F)c1ccccc1-c1nc(-n2ccnc2)c2ccccc2n1 -26.3%
NC(=O)C1CC=CCC1C(=O)OCC(Cl)=C(Cl)Cl (stereo not given) 12.5%
CCN(CC)S(=O)(=O)c1ccc(NC(=O)CN(c2cccc(F)c2)S(C)(=O)=O)cc1 25.7%
CN1C(=O)C[C@H](c2ccccc2)C1=O -7.44% [at 17.1 µM]
O=C(NC1CCN(Cc2ccccc2)CC1)c1ccccc1F 6.93%
CCc1ccc2oc(=O)cc(CN3CCCCC3C)c2c1 (stereo not given) -29%
COC(=O)c1cccc(NC(=O)CSc2nc(C)cc(=O)[nH]2)c1 -2.63%
CC1(C)C=CC(=O)[C@]2(C)C1CC(=O)[C@]1(C)C2CC[C@@]2(C)C(c3ccoc3)OC(=O)C3OC321 (stereo not given in full) 44.8%
O=C(c1ccc(=O)[nH]c1)N(Cc1ccco1)C1(C(=O)NC2CCCCC2)CCCCC1 10.6%
CCOC(=O)C1=C(C)NC(C)=C(C(=O)OCC)C1C1=COCCO1 -3.29%
O=C1NC(c2cc3c(cc2Cl)OCO3)Oc2ccccc21 (stereo not given) -4.27%
O/N=C1\CC2(Cc3nonc31)OCCO2 -8.23%
CC(=O)OCC(=O)[C@@]1(O)CCC2C3CCC4=CC(=O)CC[C@@]4(C)[C@]3(F)C(O)C[C@]21C (stereo not given in full) 8.49%
COc1c(C(C)C)oc2cc3oc(=O)ccc3cc12 1.16%
COc1cc(OC)c(NC(=O)c2ccc(Br)o2)cc1Cl 12% [at 7.66 µM]
COC(=O)N1CCC[C@@]2(CCN(C(=O)NC(C)C)C2)C1 6.83%
